Screening data (PubChem BioAssay)
ALOX12 inh – Primary qHTS assay for inhibitors of human arachidonate 12S-lipoxygenase (ALOX12): Round 2; actives 1.1% (n = 580,000); AID 1671190, 2021; Polyunsaturated fatty acid lipoxygenase ALOX12 (Homo sapiens), P18054; Potency, µM (series often up to 108 µM), for inactives: top-dose activity change, negative = inhibition, actives largely listed as inhibitors; purified 12hLO, xylenol orange hydroperoxide absorbance; note: % is set by controls: 0 for no effect and ±100 for the full control effect
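Purified human 12hLO at 150 nM in 25 mM Hepes, 0.01% Triton X-100, pH 7.0, preincubated 15 min at room temperature with compound. Reaction started with 40 uM arachidonic acid, 30 min at room temperature. Hydroperoxide measured by Fe-xylenol orange, 573/405 nm absorbance ratio.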
HP1b binding inh – HTS for Inhibitors of HP1-beta Chromodomain Interactions with Methylated Histone Tails. Chromobox protein homolog 1 (Homo sapiens), P83916. AlphaScreen HP1-beta / biotin-H3K9me3 peptide binding. Potency, µM (series often up to 114 µM), without a hit: at the top dose activity change, negative = inhibition, most hits filed as inhibitors. actives 0.56% (n = 390,000); note: nearly all actives have a fitted effect of over 70% in size
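AlphaScreen: HP1-beta (50 nM) preformed 30 min with biotin-H3(1-18)K9me3 peptide (50 nM) in PBS pH 7.4, 0.01% Tween-20. Compound added for 30 min at RT, then streptavidin donor/nickel chelate acceptor beads (10 ug/mL) for 30 min.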
G9a inh – qHTS Assay for Inhibitors of Histone Lysine Methyltransferase G9a; G9a H3K9 monomethylation, AlphaScreen, 2 h; Potency, µM (highest dose often 102 µM), for inactives: at the highest dose activity, negative = inhibition, hits mostly inhibitors; actives 8.8% (n = 350,000); note: % is set by controls: 0 for no effect and ±100 for the full control effect; nearly all actives have a fitted effect of over 75% in size
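Chemiluminescent proximity detection of H3K9 monomethylation, read after 10 min bead incubation in the dark. Reaction: 20 nM G9a, 500 nM biotin-H3K9 peptide, 20 uM SAM cofactor, 2 h, room temperature, following 15 min enzyme-compound preincubation.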
JMJD2A Tudor – qHTS Assay for Inhibitors of JMJD2A-Tudor Domain | Lysine-specific demethylase 4A (Homo sapiens), O75164 | AlphaScreen JMJD2A-Tudor / H3K4me3 peptide binding | Potency, µM (doses to about 114 µM), without a hit: at the highest dose activity change, negative = inhibition, actives largely listed as inhibitors | actives 4.4% (n = 390,000); note: % is set by controls: 0 for no effect and ±100 for the full control effect; nearly all actives have a fitted effect of over 50% in size
BAZ2B block – qHTS Assay for Inhibitors of BAZ2B. Bromodomain adjacent to zinc finger domain protein 2B (Homo sapiens), Q9UIF8. AlphaScreen BAZ2B-H3K14Ac peptide displacement. Potency, µM (highest dose often 114 µM), without a hit: at the highest dose activity change, negative = inhibition, hits mostly inhibitors. actives 4.4% (n = 360,000); note: % is set by controls: 0 for no effect and ±100 for the full control effect; nearly all actives have a fitted effect of over 60% in size
Target sequence (Q9UIF8 whole entry, looked up, the tested form may be a part): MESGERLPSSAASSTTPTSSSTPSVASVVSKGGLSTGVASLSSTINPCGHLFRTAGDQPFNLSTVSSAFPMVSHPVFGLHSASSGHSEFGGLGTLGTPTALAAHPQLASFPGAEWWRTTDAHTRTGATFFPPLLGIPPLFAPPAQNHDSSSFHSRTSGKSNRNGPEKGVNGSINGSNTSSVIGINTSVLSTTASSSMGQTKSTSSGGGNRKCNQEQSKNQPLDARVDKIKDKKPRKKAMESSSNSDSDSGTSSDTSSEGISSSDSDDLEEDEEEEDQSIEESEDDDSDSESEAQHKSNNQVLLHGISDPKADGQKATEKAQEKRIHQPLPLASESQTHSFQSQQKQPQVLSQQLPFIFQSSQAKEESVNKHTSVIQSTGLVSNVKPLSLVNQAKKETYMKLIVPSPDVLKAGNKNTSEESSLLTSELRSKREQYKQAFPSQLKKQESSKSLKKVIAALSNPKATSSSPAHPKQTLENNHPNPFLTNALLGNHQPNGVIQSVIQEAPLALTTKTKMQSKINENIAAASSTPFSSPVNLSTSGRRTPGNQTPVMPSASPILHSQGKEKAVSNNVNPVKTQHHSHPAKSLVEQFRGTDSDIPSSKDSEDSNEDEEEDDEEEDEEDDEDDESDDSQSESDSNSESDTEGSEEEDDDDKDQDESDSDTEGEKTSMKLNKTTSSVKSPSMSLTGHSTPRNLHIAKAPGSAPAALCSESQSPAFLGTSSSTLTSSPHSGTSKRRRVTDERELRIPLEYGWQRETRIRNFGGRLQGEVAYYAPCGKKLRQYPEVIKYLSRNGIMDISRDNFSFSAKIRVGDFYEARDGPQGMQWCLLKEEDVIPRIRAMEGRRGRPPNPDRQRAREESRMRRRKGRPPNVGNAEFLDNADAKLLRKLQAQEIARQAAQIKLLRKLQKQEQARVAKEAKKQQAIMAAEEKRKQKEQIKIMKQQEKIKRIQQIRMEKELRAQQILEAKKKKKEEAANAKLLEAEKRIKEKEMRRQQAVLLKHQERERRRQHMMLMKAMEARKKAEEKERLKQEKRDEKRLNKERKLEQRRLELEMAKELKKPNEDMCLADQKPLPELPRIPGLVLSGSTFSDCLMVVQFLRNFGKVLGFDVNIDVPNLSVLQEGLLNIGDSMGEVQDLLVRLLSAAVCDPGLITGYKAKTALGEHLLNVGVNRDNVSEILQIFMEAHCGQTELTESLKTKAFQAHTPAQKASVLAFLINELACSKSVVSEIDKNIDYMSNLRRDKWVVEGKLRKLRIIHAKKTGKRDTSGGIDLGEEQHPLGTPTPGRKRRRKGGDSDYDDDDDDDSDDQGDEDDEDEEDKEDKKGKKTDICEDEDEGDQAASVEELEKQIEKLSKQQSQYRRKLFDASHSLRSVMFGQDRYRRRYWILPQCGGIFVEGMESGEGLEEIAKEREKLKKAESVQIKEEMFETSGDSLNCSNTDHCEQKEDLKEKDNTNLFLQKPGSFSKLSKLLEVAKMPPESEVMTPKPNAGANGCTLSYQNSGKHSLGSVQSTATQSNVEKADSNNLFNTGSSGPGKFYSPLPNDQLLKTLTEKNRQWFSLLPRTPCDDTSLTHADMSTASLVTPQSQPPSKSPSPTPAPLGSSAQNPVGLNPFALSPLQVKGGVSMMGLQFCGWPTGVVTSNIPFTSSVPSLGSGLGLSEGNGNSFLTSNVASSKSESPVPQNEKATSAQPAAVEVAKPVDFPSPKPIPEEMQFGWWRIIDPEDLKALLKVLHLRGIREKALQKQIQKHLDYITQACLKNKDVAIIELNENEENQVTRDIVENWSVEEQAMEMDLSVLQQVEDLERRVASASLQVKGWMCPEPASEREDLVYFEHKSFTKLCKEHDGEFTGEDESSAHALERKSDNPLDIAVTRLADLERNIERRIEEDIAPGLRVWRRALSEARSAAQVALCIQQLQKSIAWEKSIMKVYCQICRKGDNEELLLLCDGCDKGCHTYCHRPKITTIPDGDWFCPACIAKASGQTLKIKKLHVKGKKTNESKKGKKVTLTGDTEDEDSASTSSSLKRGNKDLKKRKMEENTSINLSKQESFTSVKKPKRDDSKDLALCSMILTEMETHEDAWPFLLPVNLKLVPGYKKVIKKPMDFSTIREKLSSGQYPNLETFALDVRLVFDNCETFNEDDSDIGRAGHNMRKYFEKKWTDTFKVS
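Multi-concentration screen (max 110 uM) measuring displacement of acetylated histone H3 peptide from BAZ2B by AlphaScreen, using 50 nM protein, 50 nM peptide and 10 ug/mL streptavidin donor plus Ni-chelate acceptor beads.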
Sfp inh – qHTS Assay for Inhibitors of Bacillus subtilis Sfp phosphopantetheinyl transferase (PPTase) | 4'-phosphopantetheinyl transferase ffp (Bacillus subtilis), Q9F4F7 | Biochemical Sfp PPTase activity, qHTS | actives 3.5% (n = 310,000) | Potency, µM, inactives show largest response in the series, negative = inhibition, actives largely listed as inhibitors;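 note: the enzyme is Sfp with the accession as filed and its product quenches rhodamine fluorescence; 0% = enzyme reaction without inhibitor and -100% = no enzyme wells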
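Sfp 15 nM + cpd, 15 min RT; start w/ rhodamine-CoA 5 uM, BHQ-2-YbbR 12.5 uM (final); 50 mM Hepes pH 7.6, 10 mM MgCl2, 0.01% NP-40, 0.01% BSA; read 525/598 nm at 0 and 30 min.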
* marks the source's active call; other numbers are inactive results; ? = inconclusive; . = not tested or not shown; [ ] = another dose, or the depositor's remark. An excerpt weighted towards active compounds, which were near 8.7% of everything screened. Calls come from the whole dose curve; as a rule, active = well fitted curve in the direction sought with a large enough effect; inconclusive = small, poorly fitted or top-dose-only effect, or another doubt; inactive = no such curve, though single readings can be large; an effect the other way counts as inactive or inconclusive. Potency is the fitted concentration of half-maximal effect.

SMILES	ALOX12 inh	HP1b binding inh	G9a inh	JMJD2A Tudor	BAZ2B block	Sfp inh
CCNC(=S)NNc1nc(N2CCCCC2)nc(N2CCOCC2)n1	?	-6%	?	-8%	.	11µM*
CC(=O)N1CCN(C2CCOC3(CCN(S(=O)(=O)c4ccccc4)CC3)C2)CC1 (configuration not stated)	6%	.	.	.	.	.
Cc1occc1-c1nnc(SCc2nnc(-c3ccc(Cl)cc3)o2)n1C	0%	?	79µM*	-35%[11.4 µM]	-21%	-29%
CC1C=CC(C)C(C(=O)O)C1C(=O)O (configuration not stated)	-19%	-5%	?	45µM*	50µM*	15%
CCc1ccc(/C=C/C(=O)c2c(C)cc(C)[nH]c2=O)cc1	-7%	42%	56µM*	-3%	5%	8%
CCCNC(=O)N[C@@H]1CCC[C@@H](C(=O)NCc2ccc(OC)cc2)CC(=O)N(C)C1	-3%[176 µM]	.	.	.	.	.
CCOc1ccc(NC(=O)CC2SC(=O)N(c3ccccc3)C2=O)cc1 (configuration not stated)	-13%	-4%	.	-29%	?	10µM*
Cc1ccc(C2=[N+]([O-])C3(CCCCC/C3=N\NC(N)=S)N(O)C2(C)C)o1 (configuration not stated)	.	.	?	.	?	71µM*
Cn1ccc2c(C(=O)Nc3ccc(C(N)=O)cc3)cccc21	39%	.	.	.	.	.
COc1ccc(CN2CCc3cc(OC)c(OC)cc3C2)cc1O	?	?	-138%[59 µM]	45µM*	?	-15%
CNC(=O)c1nn(CC(=O)NCCc2ccc(F)cc2)c(=O)c2ccccc12	1%	.	.	.	.	.
CCOC(=O)C1=C(CC)OC(N)=C(C#N)C1c1ccsc1 (configuration not stated)	-24%	30%	56µM*	-1%	?	?
C(=NN1CCCCCC1)c1ccc2c(c1)OCO2	?	?	.	50µM*	.	.
COc1ccc(C2NC(=O)N(CC3CC3)C3=C2C(=O)OC3)cc1 (configuration not stated)	16%	.	.	.	.	.
Cc1cc2ccccc2n1CCNC(=O)c1ccc(Br)cc1	-21%	11%	-27%[59 µM]	-30%	-15%	.
C=CCn1cccc(C(=O)Nc2cc(OC)c(OC)c(OC)c2)c1=O	-3%	-11%	-5%	32µM*	-10%	15%
N#Cc1ccccc1NC(=O)CSc1nnc(-c2ccccc2)n1-c1ccccc1	0%	28%	?	1%	3%	15%
CC(=O)N1CCC(N2CC3(C2)C(=O)N(Cc2ccccc2Cl)C(=O)[C@@H]2C[C@@H](O)CN23)CC1	-47%	.	.	.	.	.
Cn1cnc([N+](=O)[O-])c1	-1%	.	.	.	.	.
COCCCNC(=O)C(=O)C1C(=O)Nc2ccccc21 (configuration not stated)	-23%	3%	40µM*	-29%	-35%	11%
CCOc1ccccc1NC(=O)CSC1=NN2CCCC(=O)N=C2S1	6%	18%	40µM*	1%	-37%	22%
O=C(Nc1ccc(Cl)cc1F)c1ccccc1OCC1CCCO1 (configuration not stated)	-20%	.	.	.	.	.
NNc1nc2c(F)cccc2s1	?	?	?	89µM*	50µM*	?
CC(=O)c1cccc(NC(=O)Cn2ccn3nc(-c4ccccc4)c(CO)c3c2=O)c1	13%	.	.	.	.	.
CCCc1cc(C(N)=O)c(NC(=O)c2cc(C)on2)s1	?	-3%	?	-20%	-2%	32µM*
SMILES	ALOX12 inh	HP1b binding inh	G9a inh	JMJD2A Tudor	BAZ2B block	Sfp inh
CCNC(=S)N/N=C(\C)c1cc2ccccc2o1	?	?	12%[59 µM]	?	?	10%
COCc1cn(C[C@H]2C[C@@H](NS(C)(=O)=O)[C@H](O)[C@@H]2O)nn1	5%[176 µM]	.	.	.	.	.
CCCNC(=O)c1ccc(C2SCC(=O)N2CCc2ccccc2)cc1 (configuration not stated)	-17%	18%	45µM*	-16%	2%	-1%
O=C(O)CC/C(=C\c1ccc(N2CCCC2)c([N+](=O)[O-])c1)c1nc2ccccc2s1	?	?	13µM*	-35%[57.1 µM]	40µM*	-19%
O=C(Nc1ccc(-c2nnc3n2CCCC3)cc1)c1ccco1	11%	.	.	.	.	.
COc1cccc(N/N=C/c2cccc(Br)c2O)c1	?	?	2.2µM*	-31%	?	2%
CCN(CC)S(=O)(=O)c1ccc2c(c1)nc(-c1ccccn1)n2C	?	2%	10µM*	32µM*	4%	-3%
CCN(CC)C(=O)c1sc2nc(-c3cccs3)cc(-c3ccc(Cl)cc3)c2c1N	-16%	175%	0%	47%	30%[57.1 µM]	79µM*
Clc1nc(Cl)nc(NCCC2=CCCCC2)n1	?	22%	?	89µM*	56µM*	-1%
COc1ccc(Cl)cc1NC(=S)NCCSc1ccc(C)cc1	45µM*	64%	2%	11%[57.1 µM]	29%	?
O=C(O)c1nccnc1C(=O)Nc1ccc(Oc2c(Cl)cccc2Cl)nc1	?	14%	.	-23%	?	?
Cc1ccc2nc(-c3ccc(NC(=O)COC(=O)c4ccc(=O)[nH]c4)cc3)sc2c1	8%	-17%	-15%[59 µM]	45µM*	-1%	-8%
C[N+](C)(C)c1ccc(/C=N/Nc2nc(Cl)c(C#N)c(Cl)c2Cl)cc1	?	9%	?	32µM*	50µM*	-7%
CC1(C)CSC(=NCCc2ccccc2)N1C(=O)c1ccc(C#N)cc1	-24%	29%	2.8µM*	1%	?	?
CCN(CC)CC(=O)N1CCCC(N2CCN(c3ccc(F)cc3)CC2)C1 (configuration not stated)	20%	.	.	.	.	.
CCOc1ccc(C(C#N)N2CCOCC2)cc1OC (configuration not stated)	0%	39%	-1%[12.7 µM]	-1%	-23%	10%
